# From PubChem BioAssay
# This is a sample that favours compounds with a hit; in the whole collection about 3.5% have one here.
# FBW7 activator: FBW7 E3 ligase activators, primary screen, biochemical, AlphaScreen, human | F-box/WD repeat-containing protein 7 (Homo sapiens), Q969H0 | AlphaScreen FBW7–phospho-cyclin E peptide binding, activator screen | normalized activity (activation), % at 26.1 µM | 0.13% of 650,000 active | AID 1259310, 2017; in the data active = normalized activity above about 1.9%;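 note: purified mutant Fbw7 with reduced substrate affinity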
# Target sequence (Q969H0 whole entry, looked up): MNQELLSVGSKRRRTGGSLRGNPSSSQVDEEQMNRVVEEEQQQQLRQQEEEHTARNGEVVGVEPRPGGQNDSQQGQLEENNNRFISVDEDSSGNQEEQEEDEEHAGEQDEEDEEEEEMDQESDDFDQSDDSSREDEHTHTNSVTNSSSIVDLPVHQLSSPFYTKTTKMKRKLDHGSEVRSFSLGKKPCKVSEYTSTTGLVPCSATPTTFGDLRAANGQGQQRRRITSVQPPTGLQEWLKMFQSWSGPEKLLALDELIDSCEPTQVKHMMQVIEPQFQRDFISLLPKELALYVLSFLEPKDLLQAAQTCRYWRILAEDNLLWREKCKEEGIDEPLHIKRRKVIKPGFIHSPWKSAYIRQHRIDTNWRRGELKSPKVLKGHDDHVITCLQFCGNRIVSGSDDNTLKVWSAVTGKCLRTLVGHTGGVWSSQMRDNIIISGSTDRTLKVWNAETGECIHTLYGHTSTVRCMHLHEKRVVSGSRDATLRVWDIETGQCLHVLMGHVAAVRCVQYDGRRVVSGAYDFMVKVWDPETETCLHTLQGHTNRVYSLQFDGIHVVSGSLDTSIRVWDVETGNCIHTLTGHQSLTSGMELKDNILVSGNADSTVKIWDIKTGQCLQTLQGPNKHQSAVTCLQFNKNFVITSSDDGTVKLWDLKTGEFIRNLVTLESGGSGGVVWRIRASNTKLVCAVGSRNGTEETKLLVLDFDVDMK
# TEAD-YAP inh: TEAD-YAP interaction inhibition, primary screen, TEAD-YAP interaction inhibitor project, luminescence, HEK-TIYL cells; TEAD-Gal4/YAP UAS-luciferase luminescence; inhibition, % at 9.12 µM; 1.4% of 640,000 active; AID 1259422, 2018; in the data active = inhibition above about 32%
# MITF primary: MITF inhibitors, primary screen, biochemical, AlphaScreen, human. inhibition, % at 2.6 µM. AlphaScreen MITF homodimerization, bead proximity signal. Microphthalmia-associated transcription factor (Homo sapiens), O75030. 0.91% of 650,000 active; in the data active = inhibition above about 50%
# GPR151 activ: activators of human GPR151, primary screen, cell-based, PathHunter beta-arrestin, luminescence. G-protein coupled receptor 151 (Homo sapiens), Q8TDV0. PathHunter beta-arrestin GPR151 cells. activation, % at 11.2 µM. 1% of 650,000 active. AID 1508602, 2020; in the data active = activation above about 4.9%
# A number is an active result; 0 = inactive.
SMILES,FBW7 activator,TEAD-YAP inh,MITF primary,GPR151 activ
CCN(CCN(C)C)c1ncnc2c1cnn2-c1ccc(Cl)cc1,0,50,0,0
Cn1nccc1Nc1nc(NCCc2ccc(O)cc2)c2ncn(-c3ccsc3)c2n1,0,60,0,0
COc1cc(OC)cc(C2=NC3(CCC(C)CC3)NC2=O)c1 (stereo unspecified),4.2,0,0,0
COc1ccccc1/C=N/NC(=O)COc1ccccc1OC,0,0,0,0
CC(=O)Nc1nnc(SCc2ccc([N+](=O)[O-])cc2)s1,0,0,0,0
NC(=O)c1ccc(SCC(=O)O)c([N+](=O)[O-])c1,0,0,0,0
CCOc1ccc(/C=C2\Oc3c(ccc(O)c3CN3CCN(CCO)CC3)C2=O)cc1,0,0,0,0
Cc1cnc(Nc2ccncc2)nc1NCc1cccc(C(F)(F)F)c1,0,45.2,0,0
COc1c(C)cc(S(=O)(=O)Nc2ccc3c(c2)N(C(=O)C2CC2)CC3)cc1C,0,43.1,0,0
CCOC(=O)c1c(NC(=O)Cc2ccccc2)sc2c1CCN(C(=O)OCC)C2,5.2,0,0,0
COc1c(NC(=O)Nc2ccccc2C)cc([N+](=O)[O-])c(OC)c1C,0,45,0,0
CCOc1ccc2nc(N3CCCC3)sc2c1,0,43,0,0
CC1CCCN(c2ncnc3ccc([N+](=O)[O-])cc23)C1 (stereo unspecified),0,35,0,0
Cc1c(C(=O)Nc2ccc(Oc3ccccc3)cc2)sc2ncn(CC(=O)Nc3ccc(C(C)C)cc3)c(=O)c12,0,0,0,0
CCC(C)Nc1nc(NC)nc(Oc2ccc(C(=O)OCC(=O)OC)cc2)n1 (stereo unspecified),0,0,0,0
COc1ccc(C2C=C(c3ccc(C)cc3)Nc3ncnn32)c(OC)c1OC (stereo unspecified),0,47,0,0
CN(C)Cc1c(C(=O)N/N=C/c2ccsc2)nnn1-c1nonc1N,0,0,0,0
COc1ccc(/C=C/C(=O)Nc2ccccn2)cc1,0,47,0,0
CCc1ccccc1NS(=O)(=O)c1ccc2c(c1)OCCN2C,0,0,0,0
COC(=O)c1oc2ccc(OC)cc2c1N,0,0,0,0
COc1cccc(NC(=O)c2ccc(-c3cccc(OC)c3)nc2N2CCOCC2)c1,0,0,0,0
O=C(/C=C/Nc1cccc(O)c1)c1ccc(Cl)cc1,0,97,0,0
CC(C)c1ccc(/C=C2\C(=O)ON=C2c2ccccc2)cc1,0,0,57,0
COc1ccccc1C1C(C#N)=C(N)Oc2cc3ccccc3cc21 (stereo unspecified),0,37,0,0
CCOC(=O)N1CCN(c2c(NCc3ccc(F)cc3)c(=O)c2=O)CC1,0,54.6,0,0
SMILES,FBW7 activator,TEAD-YAP inh,MITF primary,GPR151 activ
Cc1[nH]n(-c2ccccc2)c(=O)c1/C=N/NC(=O)c1ccc(O)cc1O,0,0,59,0
COc1cc(C(=O)Nc2ccc(O)cc2)cc(OC)c1OC,0,0,0,0
CCOC(=O)c1nnn(C(CC)C(=O)Nc2cc(Cl)ccc2C)c1C(=O)OCC (stereo unspecified),0,0,0,0
COc1ccc(C2C(C#N)=C(N)Oc3c2sc2ccccc32)cc1OC (stereo unspecified),0,56.2,0,0
Oc1ccc(CCNc2ccnc(Nc3ccc4ncccc4c3)n2)cc1,0,0,0,0
O=C1C(=C2SCCS2)CC/C1=C\c1ccco1,0,0,91,0
CCc1cc2cc3c(cc2nc1SCC(=O)NC(C)(C)C)OCCO3,0,47,0,0
O=C(Nc1ccc2oc(-c3ccccc3F)nc2c1)c1cc([N+](=O)[O-])ccc1Cl,0,32,0,0
O=C(NN1C(=O)C2C3C=CC(C3)C2C1=O)c1ccc(Cl)cc1Cl (stereo unspecified),0,0,0,0
Cc1ccc(C#N)c(SCC(=O)Nc2ccccc2C(=O)O)n1,0,33,0,0
COc1cccc(-c2cnn3ccc(Nc4cc(OC)c(OC)c(OC)c4)nc23)c1,0,0,0,0
O=C(/C=C/Nc1ccccc1Br)c1ccccc1,0,82.7,0,0
CN(Cc1cscn1)C(=O)C1CC12CCN(Cc1ccc3c(c1)OCCO3)CC2 (stereo unspecified),0,0,0,0
O=C(Nc1nc(-c2ccccc2)cs1)c1cc([N+](=O)[O-])ccc1Br,0,0,0,0
COc1ccc(S(=O)(=O)NC2CC(C)CC(C)(C)C2)cc1OC (stereo unspecified),0,0,0,0
Cc1cc(=O)oc2cc(OC(=O)c3ccco3)ccc12,0,0,0,0
Cc1ccccc1-c1nnn(Cc2ccc(Cl)cc2)n1,0,0,0,0
Cc1c(Cl)cccc1S(=O)(=O)N1CCC(Cn2c(C)nc3ccccc32)CC1,0,36,0,0
Cc1cc(Nc2cc(Cl)ccc2O)n2ncnc2n1,0,0,0,0
CCOC(=O)N1CCc2c(sc(NC(=O)c3ccccc3[N+](=O)[O-])c2C#N)C1,0,53.4,0,0
COc1cc2nc(-c3ccc(C(=O)NC4CC4)cc3)nc(Nc3ccc(Oc4ccccc4)cc3)c2cc1OC,3.7,35,0,0
COc1cncc(-c2cncc(-c3ccccc3N(C)C)n2)c1,0,36,0,0
CCc1ccc2[nH]c3nc(SCC(=O)NC(C)(C)C)nnc3c2c1,0,0,0,0
COc1ccc(CNC(=O)C2CC(c3ccccc3OC)=NO2)cc1 (stereo unspecified),0,48.0,0,0
Cc1ccc(NC(=O)NCc2noc3ccccc23)nc1,0,0,0,0
SMILES,FBW7 activator,TEAD-YAP inh,MITF primary,GPR151 activ
O=C(N/N=C/c1ccc2c3c(cccc13)CC2)C1COc2ccccc2O1 (stereo unspecified),0,49,0,0
O=C(Nc1ccc2oc(-c3cccc(Cl)c3Cl)nc2c1)c1cc([N+](=O)[O-])ccc1Cl,0,0,0,0
CC(=O)Oc1ccc2c(=O)c(-c3cc4ccccc4o3)coc2c1,0,0,0,0
Cc1cc(OCCOCCNC(C)(C)C)cc(C)c1Cl,0,0,0,0
C=CCn1c(NCCc2ccccc2)nc2c1c(=O)n(C)c(=O)n2C,0,37,0,0
CC(C)[C@@H](C(=O)OCC(=O)Nc1ccc(Cl)cc1Cl)N1C(=O)c2ccccc2C1=O,0,0,0,0
CC1CCc2cc(F)ccc2N1S(=O)(=O)c1c(N)n(C)c(=O)n(C)c1=O (stereo unspecified),0,0,0,0
O=C(O)/C=C/c1ccc(O)c(O)c1,0,0,0,0
CC(C)Cc1c(C#N)c(SCC(=O)c2ccc(Cl)cc2)nc2c1CCCC2,0,0,0,0
NC(=O)c1c(NC(=O)c2cc3ccccc3o2)sc2c1CCCCC2,0,42,0,0
CCOC(=O)c1ccc(NC(=O)c2ccc(C)c(S(=O)(=O)N3CCOCC3)c2)cc1,0,37,0,0
CCc1cccc2c1N=C/C2=C\c1c(O)n(Cc2ccccc2)c(=O)[nH]c1=O,0,0,0,0
O=c1[nH]c2ccc(N=Cc3ccc(O)c(O)c3O)cc2[nH]1,0,0,67.7,0
CCC(=O)N1c2ccccc2NC2=C(C(=O)CC(C)(C)C2)C1c1ccc(N(C)C)cc1 (stereo unspecified),0,0,0,0
CCCOc1ccc(C2NC(=O)NC(C)=C2C(=O)OC2CCCCCC2)cc1 (stereo unspecified),0,0,0,0
COC(CNC(=O)c1cnn2c(C)c(Cc3c(C)cc(C)cc3C)c(C)nc12)OC,0,50,0,0
c1cncc(CNc2nc(Nc3nccc4ccccc34)nc3c2ncn3-c2ccsc2)c1,0,58.9,0,0
CN(Cc1ccn[nH]1)C(=O)c1ccc(OC2CCN(C(=O)C3CC3)CC2)cc1,0,0,0,0
